# Assay outcomes: PubChem, National Center for Advancing Translational Sciences (NCATS)
# Pf growth 48h: P. falciparum growth inhibition at 48 hours (one generation). P. falciparum luciferase growth in erythrocytes, 48 h. Potency, µM (series often up to 28.7 µM), without a hit: top-dose activity change, negative = inhibition, hits mostly inhibitors. actives 5.9% (n = 310,000). AID 504832; note: potency is the fitted concentration of half-maximal effect; % is set by controls: 0 for no effect and ±100 for the full control effect
#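 Read-out is firefly luciferase luminescence from an integrated reporter in P. falciparum, so falling signal marks reduced parasite growth. Infected erythrocytes were at 2% hematocrit and 0.1% parasitemia (final) in Albumax-supplemented RPMI 1640.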
# Pf growth 96h: inhibits malaria parasite growth, 96 h; actives 6.9% (n = 320,000); Potency, µM (titrated, usually from 28.7 µM), without a hit: top-dose activity change, negative = inhibition, hits mostly inhibitors; P. falciparum luciferase reporter growth, 96 h; note: potency is the fitted concentration of half-maximal effect; % is set by controls: 0 for no effect and ±100 for the full control effect
#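 Compounds incubated with erythrocytes infected by luciferase-expressing P. falciparum (2% hematocrit, 0.05% parasitemia final) for 96 hours, 37 C in 5% CO2. Growth inhibition scored as decreased luciferase luminescence.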
# NS1 inh: inhibitors of influenza NS1 protein function. Potency, µM (doses to about 46.1 µM), inactives show at the highest dose activity, positive = more growth. actives 0.4% (n = 270,000); calls by dose curve; note: potency is the fitted concentration of half-maximal effect; actives are rising curves; nearly all actives have a fitted effect of over 50% in size
#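 Growth recovery, yeast-based: influenza A NS1 expressed in S. cerevisiae causes slow growth, and suppressors are detected by OD600. The parent strain without NS1 is used as positive control.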
# Shiga inhibitor: Shiga toxin inhibition; actives 9.2% (n = 290,000); AID 2315; inhibition, % at 38.7 µM; Vero cells, Shiga toxin protein synthesis inhibition reporter; in the data active = inhibition mostly above about 28%, no sharp cut-off; inactive = mostly below about 43%; note: 0% is about no effect
# Cycloheximide cs: counter-screen hit for Shiga toxin inhibitors, cycloheximide; max response, %; actives 12% (n = 300,000); AID 2314; cell reporter, cycloheximide protein synthesis inhibition counterscreen; in the data active = max response mostly above about 13%, no sharp cut-off; inactive = mostly below about 14%; note: read at 38.3 µM for the half of the compounds with a filed dose; 0% is about no effect
# * hit, by the source's call; i = inactive; ? = inconclusive; . = no result given; + = active, no number; ! = not confirmed by another sample. A selection: hits, their analogues and other compounds. The true share with any hit is near 21%. Unless noted, calls come from the whole dose curve; as a rule, active = well fitted inhibition curve with a large enough effect; inconclusive = small, poorly fitted or top-dose-only effect, or another doubt; inactive = no such curve, though single readings can be large or run the other way.
SMILES,Pf growth 48h,Pf growth 96h,NS1 inh,Shiga inhibitor,Cycloheximide cs
CCc1noc(C)c1C(=O)Nc1nc2c(C)cc(C)cc2s1,4%,46%,.,.,.
CC(=O)c1ccccc1OC(=O)COc1ccc([N+](=O)[O-])cc1,4%,209%,9%,-5,-3
O=C(OCc1nnc(-c2ccc(Br)cc2)o1)c1ccco1,14%,?,-39%,40,28*
CCc1nnc2n1N=C(c1ccc(-c3ccc(Cl)cc3Cl)o1)CS2,.,.,2%,.,.
CC(=O)c1ccc(NC(=O)CSCCO)cc1,12%,.,3%,81*,21*
O=C(NCC1COc2ccccc2O1)c1cccc(S(=O)(=O)NCc2ccccc2)c1 (stereo not given),?,-16%,.,.,.
COCCn1c(-c2ccc(OC(F)(F)C(F)C(F)(F)F)cc2)nc2c1c(=O)[nH]c(=O)n2CC(C)C (stereo not given),.,6.6µM*,23%,-10,2
COc1ccc(S(=O)(=O)NCC(c2ccco2)N2CCc3ccccc3C2)cc1 (stereo not given),-1%,6%,.,.,.
CC(=O)Nc1cccc(OCC(=O)Nc2ccc(F)cc2)c1,39%,28%,-2%,-32,15*
Cc1ccc(NS(=O)(=O)c2ccccc2F)cc1S(=O)(=O)N1CCCCCC1,?,1%,.,.,.
COc1nc(Nc2ccc(O)cc2)nc(OC(C(F)(F)F)C(F)(F)F)n1,-10%,.,-33%,-9,-3
CCn1ccnc1CN(C)Cc1nc(-c2ccccc2)no1,19%,?,10%,55*,35*
Cc1cnc2cc(Cl)c(Cl)cc2n1,-15%,?,13%,-3,-4
CCCCOc1ncnc2c1[nH]c1ccc(OC)cc12,92%,272%,-26%,77*,56*
O=C(Nc1ccc(F)c(Cl)c1)NC1CC1,-19%,5%,?,40,7
CN(C)S(=O)(=O)c1cccc(C(=O)OCC(=O)Nc2sccc2C(N)=O)c1,1.9µM*,3.7µM*,-1%,-20,-5
CC(C)(Cc1c[nH]c2ccccc12)NCC(O)COc1ccccc1C#N (stereo not given),17µM*,7.6µM*,.,-7,-6
C=CCc1ccc(O)c(-c2cc(CC=C)ccc2O)c1,?,3.7µM*,-35%,-6,-9
O=C(Nc1sc2c(c1C(=O)O)CCCCC2)c1ccco1,146%,17%,-165%,83,33*
Cc1ccccc1-c1cc(=O)c2c(O)cccc2o1,61%,-7%,-13%,28*,22*
CC(C)=CC(=O)N1CCCC(N2CCN(c3ccccc3C)CC2)C1 (stereo not given),?,?,6%,-13,-4
O=S(=O)(c1cc(F)ccc1F)N1CCN2CCCC2C1 (stereo not given),?,?,12%,-2,-4
CCN(CC(=O)NCc1ccc(F)cc1)C(=O)C(C)Oc1cccc(Cl)c1 (stereo not given),-22%,-20%,.,.,.
c1ccc2sc(SCc3ccc(-c4nnco4)cc3)nc2c1,0%,?,-15%,73*,38*
COc1ccc(Cc2nn3c(-c4ccccc4OC)nnc3s2)cc1,9.3µM*,?,-37%,-2,-2
SMILES,Pf growth 48h,Pf growth 96h,NS1 inh,Shiga inhibitor,Cycloheximide cs
Cc1ccc(CNS(=O)(=O)c2ccc3c(c2)CCN3C(=O)C2CCC2)cc1,18%,13µM*,-5%,-2,-1
CC(=O)Nc1ccc(NC(=O)/C=C/c2ccc3c(c2)OCO3)cc1,20%,68%,1%,23,32*
Cc1cc(NC(=O)c2cc(C(C)C)on2)no1,198%,?,-48%,67*,48*
Cc1ccc(C)c(N(C)C(=O)CCS(=O)(=O)c2cccc3nonc23)c1,-16%,21%,-2%,-10,-5
CCN1CCN(c2cc(=O)n3ccccc3n2)CC1,43%,28%,-11%,-5,-3
O=C(Nc1ccc(F)cc1F)N1CCN(CCc2ccccc2)CC1,2.3µM*,27%,1%,-10,-1
COc1ccc(OC)c(NC(=O)C2CCCN2C(=O)C2CCC(C)CC2)c1 (stereo not given),.,9.3µM*,-3%,-6,-3
Cc1ccc(S(=O)(=O)Nc2ccc(Nc3ccccc3)cc2)cc1,-34%,?,-81%,-2,-3
COc1cccc(C2=NOC(C(=O)Nc3ccc4c(c3)OCO4)C2)c1 (stereo not given),13%,2%,.,10,3
COC(=O)Nc1ccc2c(c1)OCO2,?,9%,14%,28,12
CN(C)c1ccc(C(=S)NCc2ccco2)cc1,168%,25%,-63%,+,85*
CCC1(C2=NCCN2)Cc2ccccc2O1 (stereo not given),5%,7.6µM*!,-1%,.,.
COc1ccc(-c2c[n+]3c(n2-c2c(C)n(C)n(-c4ccccc4)c2=O)CCCCC3)cc1,?,14%,.,6,6
Oc1ccccc1N1CCN(c2ncccn2)CC1,-4%,.,-3%,-4,9
CCOC(=O)CSc1nc2ccc(N)cc2s1,4%,-11%,-5%,60,35
COc1ccccc1N1CCN(C(c2ccc(N(C)C)cc2)c2nnnn2CCc2ccccc2)CC1 (stereo not given),9.3µM*,?,11%,14,-1
CCNC(=O)N1c2ccc(OCC)cc2C(C)=CC1(C)C,-22%,.,-81%,26,25
Cc1cc(OCC(=O)N2CCCN(C)CC2)ccc1Cl,7%,7%,6%,-16,16*
CC[C@H](C)[C@H](NC(=O)[C@H](CCC(=O)O)NC(=O)[C@@H](N)CO)C(=O)N[C@@H](CCC(N)=O)C(=O)N[C@@H](CC(C)C)C(=O)N[C@@H](CCSC)C(=O)N[C@@H](Cc1cnc[nH]1)C(=O)N[C@@H](CC(N)=O)C(=O)N[C@@H](CC(C)C)C(=O)NCC(=O)N[C@@H](CCCCN)C(=O)N[C@@H](Cc1cnc[nH]1)C(=O)N[C@@H](CC(C)C)C(=O)N[C@@H](CC(N)=O)C(=O)N[C@@H](CO)C(=O)N[C@@H](CCSC)C(=O)N[C@@H](CCC(=O)O)C(=O)N[C@@H](CCCNC(=N)N)C(=O)N[C@H](C(=O)N[C@@H](CCC(=O)O)C(=O)N[C@@H](Cc1c[nH]c2ccccc12)C(=O)N[C@@H](CC(C)C)C(=O)N[C@@H](CCCNC(=N)N)C(=O)N[C@@H](CCCCN)C(=O)N[C@@H](CCCCN)C(=O)N[C@@H](CC(C)C)C(=O)N[C@@H](CCC(N)=O)C(=O)N[C@@H](CC(=O)O)C(=O)N[C@H](C(=O)N[C@@H](Cc1cnc[nH]1)C(=O)N[C@@H](CC(N)=O)C(=O)N[C@@H](Cc1ccccc1)C(=O)O)C(C)C)C(C)C,.,.,.,-5,-8
O=C(Nc1cccc2cccnc12)c1cccnc1,21%,.,-8%,-8,-1
Nc1nc(Br)c2c(F)cccc2c1-c1ccc(F)cc1,?,?,-7%,19,0
O=C(NCc1cccs1)c1cc(-c2ccc(O)cc2)on1,101%,-7%,0%,86*,43*
Cc1cc(C)n(C(=O)CCC(=O)Nc2ccc(C)c(C)c2)n1,.,12µM*,22%,-11,-2
COc1ccc(CCNC(=O)CSc2nnc3ccccn23)cc1,?,7%,2%,-1,-2
Cc1cc(C)c(NC(=O)NC2CCCCC2)c(C)c1,-3%,6%,10%,21,-3
CC(C)(C)OC(=O)N[C@@H](Cc1ccccc1)c1nnc(S(=O)(=O)Cc2cccc(F)c2)o1,?,?,-165%,33,21*
CCSc1ccc([C@@H]2[C@@H]3C(=O)N(CC)C(=O)[C@@H]3[C@]3(C(=O)OC)CCCCN23)cc1OC,13µM*,?,.,.,.
c1ccc(CSc2nnc(Cc3ccccn3)o2)cc1,29%,.,2%,46,25*
Cc1cc(C)n(-c2ccc(C(=O)Nc3cccnc3)cc2)n1,-5%,0%,-1%,5,8
